Screening data from PubChem BioAssay.
D1 PAM: enhances dopamine response at the human D1 receptor. P21728. HEK293 TREx D1 cells, calcium flux, dopamine EC20 potentiation. potentiation, % at 10 µM. actives 0.036% (n = 360,000); in the data active = potentiation above about 30%; also: 0% is about no effect
Target sequence (P21728 whole entry, looked up): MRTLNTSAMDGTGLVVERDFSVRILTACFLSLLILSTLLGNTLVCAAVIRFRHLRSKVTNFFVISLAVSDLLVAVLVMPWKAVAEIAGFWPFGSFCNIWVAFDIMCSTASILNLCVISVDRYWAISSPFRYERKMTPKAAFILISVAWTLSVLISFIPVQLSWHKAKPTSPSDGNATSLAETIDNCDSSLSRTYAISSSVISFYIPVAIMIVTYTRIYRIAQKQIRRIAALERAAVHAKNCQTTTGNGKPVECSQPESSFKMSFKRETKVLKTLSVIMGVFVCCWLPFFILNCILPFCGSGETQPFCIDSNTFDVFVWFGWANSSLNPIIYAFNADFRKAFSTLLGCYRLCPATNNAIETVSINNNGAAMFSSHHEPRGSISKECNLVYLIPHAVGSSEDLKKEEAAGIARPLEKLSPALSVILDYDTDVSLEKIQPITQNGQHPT
D1 ag: human D1 receptor agonism; HEK293 T-REx D1 cells, calcium flux, agonist mode; activation, % at 2 µM; actives 1% (n = 360,000); AID 504660; also: 0% is about no effect
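Inducible HEK293 T-REx D1 cells, force-coupled to calcium signalling, were plated at 4000 cells/well with tetracycline and held overnight at 30 C. After no-wash calcium dye loading, compound-evoked calcium rise over 180 s flagged agonists.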
TRHR enhancer: TRH receptor (human) allosteric enhancement. P34981. TRHR cells, fluo-8 calcium fluorescence, EC20 TRH enhancement. enhancement, % at 2 µM. actives 0.66% (n = 360,000). AID 493056; in the data active = enhancement above about 30%; also: 0% is about no effect
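Enhancer read-out: after compound pinning and an initial kinetic agonist-mode read, an EC20 of TRH (10 nM final) was injected and fluo-8 calcium signal (Ex 480/Em 530) followed at 1 s/cycle for 100 cycles in TRHR-expressing cells.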
D1 antagonist: human D1 dopamine receptor antagonism; HEK293 TREx D1 cells, calcium flux, dopamine EC80; hits give low values; activity change, negative = inhibition, % at 10 µM; actives 3.2% (n = 360,000); in the data active = activity change below about -30%; also: % is scaled to controls: 0 for no effect and ±100 for the full control effect
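Allosteric or orthosteric antagonism assessed as attenuation of the calcium response to EC80 dopamine, added 180 s after compound, in induced HEK293 Trex D1 cells loaded with no-wash calcium dye.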
TRHR agonist: agonists of human TRH receptor. P34981. TRHR cells, calcium flux fluo-8, FDSS agonist mode. activation, % at 2 µM. actives 0.18% (n = 360,000). AID 493084; also: 0% is about no effect
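Read-out: compound-evoked intracellular calcium rise in TRHR cells, fluo-8 dye, kinetic FDSS fluorescence at 1 s/cycle following a 10-cycle baseline. Cells cultured overnight before dye loading (30 min–1.5 h, RT).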
An asterisk follows results filed as active; x = no result shown; ! = not confirmed by another sample. Hits are enriched below; roughly 4.6% of the tested compounds scored in any of these assays. Rule as the data show it, unless noted: active = activation above about 30%; inactive = the rest.

SMILES	D1 PAM	D1 ag	TRHR enhancer	D1 antagonist	TRHR agonist
Cn1c(-c2ccccc2)cnc1NCc1ccccc1	-15	0	13	-16	0
Cc1cccc(NC(=O)CCCCCN2C(=O)c3ccccc3C2=O)n1	-3	5	-2	-10	-1
CCCCCC(=O)Nc1c2c(nc3ccccc13)CCC2	-1	2	32*	3	0
N#CNC(=Nc1cccc(F)c1)SCc1ccccc1F	-4	20	-10	-40*	6
Cc1cccc(C)c1Nc1nnc(SCC(=O)NCc2cccs2)s1	-4	7	2	-6	-1
CCOC(=O)N1CCC(NC(=O)CS(=O)Cc2nc(-c3ccc(C)cc3)oc2C)CC1 (configuration not stated)	-2	-1	-10	-35*	2
COc1ccc(N(Cc2cccs2)C(=O)c2ccc(Br)o2)cc1	3	4	5	-17	0
Cc1ccc(CN2C(=O)N/C(=C\c3ccc(N4CCOCC4)cc3)C2=O)cc1	-6	2	-3	-2	0
O=C(Cn1c(SCc2ccccc2F)nc2ccncc21)Nc1ccccc1C(F)(F)F	1	-1	-1	1	0
COC(=O)c1ccc(NC(=O)CCS(=O)(=O)c2ccc(Br)s2)cc1	0	1	8	-52*!	-1
COc1ccccc1CN1CCCC(C(=O)N2CCCCC2)C1 (configuration not stated)	0	3	39*	-16	1
CCOC(=O)N1CCN(S(=O)(=O)c2ccc(OC)c(Cl)c2)CC1	-6	4	-1	-31*	1
COc1ccc(-c2noc(N3CCC(C(=O)Nc4ccccc4F)CC3)n2)cc1	-10	-1	-4	1	0
CCOc1ccc(NC(=O)NC(C)c2c(-n3cccc3)sc3c2CCN(CC)C3)cc1 (configuration not stated)	2	43*	31*	-7	10
Cc1cc(C)cc(N(CCC#N)C(=O)COC(=O)c2ccccc2SCC(=O)N2CCCC2)c1	-2	6	0	-34*	2
CCC(=O)OCC(=O)c1c(N)n(Cc2ccccc2)c(=O)n(C)c1=O	1	5	4	9	0
O=C(OCC(=O)N1CCCCC1)c1cc2ccccc2cc1O	4	3	-2	9	0
Cc1nc2ncnn2c(N2CCN(C(=O)c3cccc(F)c3)CC2)c1Cc1ccccc1	-4	2	-8	-91*	-1
Cc1nc2ccccc2n1C1CCN(CC(=O)Nc2ccccc2Br)CC1	-5	52*	-3	-14	11
NC(=O)CSc1oc(-c2cccs2)nc1S(=O)(=O)c1ccc(Br)cc1	-1	8	-1	-7	-1
COc1ccc(-c2nc3sc(CCNS(=O)(=O)c4c(C)cc(C)cc4C)c(C)n3n2)cc1	1	3	2	x	1
CCN1CCN(C(=S)Nc2ccc3nc4n(c(=O)c3c2)CCCCC4)CC1	-4	36*	0	-2	0
Cc1sc2ncnc(Sc3ccccc3C(=O)O)c2c1C	1	5	35*	-7	0
COc1cccc(N/C(N)=N/c2nc(C(F)(F)F)cc(C(F)(F)F)n2)c1	4	6	1	-14	0
CCOC(=O)C1CCCN(C(=O)c2ccc3c(c2)N(Cc2cccc(Cl)c2)C(=O)c2ccccc2S3(=O)=O)C1 (configuration not stated)	0	1	-4	3	0
O=C(COC(=O)c1cc(S(=O)(=O)N2CCCCC2)ccc1N1CCOCC1)NCCc1ccc(F)cc1	-9	6	31*	-14	0
COc1cc(CC(=O)OCC(=O)N2CC(=O)Nc3ccccc32)cc(OC)c1OC	-4	1	-8	-33*	0
